High-throughput results (PubChem)
This is a sample that favours compounds with a hit; in the whole collection about 1.1% have one here.
gsp agonist = gsp mutant agonism; 340,000 compounds, 0.13% hits; Potency, µM (top dose mostly 76.9 µM), inactives show at the top dose activation (cAMP increase), most hits filed as activators; AID 624287; gsp mutant cells, cAMP HTRF, 30 min; active = well fitted activation curve with a large enough effect; inconclusive = small, poorly fitted or top-dose-only effect, or another doubt; inactive = no such curve, though single readings can be large or run the other way; cell line not stated here;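 also: phosphodiesterase inhibitor Ro 20-1724 added with compounds to block cAMP breakdown; potency is read from the fitted curve at half-maximal effect; nearly all actives have a fitted effect of over 60% in size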
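Cells stably selected in G418 were plated at 2000/well, grown 16-24 hr, then given compounds in DMSO with the PDE inhibitor […] (300 uM solution added) for 30 min at 37C; cAMP was read by HTRF.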
RXFP1 agonist = activates the human relaxin receptor RXFP1; HEK293T-RXFP1 cAMP TR-FRET, 30 min; response scale: percent of porcine relaxin response, buffer zero; Potency, µM (series often up to 57.5 µM), for inactives: top-dose activation, most hits filed as activators; 370,000 compounds, 0.3% hits; AID 2676; also: potency is read from the fitted curve at half-maximal effect; % is scaled to controls: 0 for no effect and ±100 for the full control effect; nearly all actives have a fitted effect of over 60% in size
Target sequence (Q9HBX9 whole entry, looked up): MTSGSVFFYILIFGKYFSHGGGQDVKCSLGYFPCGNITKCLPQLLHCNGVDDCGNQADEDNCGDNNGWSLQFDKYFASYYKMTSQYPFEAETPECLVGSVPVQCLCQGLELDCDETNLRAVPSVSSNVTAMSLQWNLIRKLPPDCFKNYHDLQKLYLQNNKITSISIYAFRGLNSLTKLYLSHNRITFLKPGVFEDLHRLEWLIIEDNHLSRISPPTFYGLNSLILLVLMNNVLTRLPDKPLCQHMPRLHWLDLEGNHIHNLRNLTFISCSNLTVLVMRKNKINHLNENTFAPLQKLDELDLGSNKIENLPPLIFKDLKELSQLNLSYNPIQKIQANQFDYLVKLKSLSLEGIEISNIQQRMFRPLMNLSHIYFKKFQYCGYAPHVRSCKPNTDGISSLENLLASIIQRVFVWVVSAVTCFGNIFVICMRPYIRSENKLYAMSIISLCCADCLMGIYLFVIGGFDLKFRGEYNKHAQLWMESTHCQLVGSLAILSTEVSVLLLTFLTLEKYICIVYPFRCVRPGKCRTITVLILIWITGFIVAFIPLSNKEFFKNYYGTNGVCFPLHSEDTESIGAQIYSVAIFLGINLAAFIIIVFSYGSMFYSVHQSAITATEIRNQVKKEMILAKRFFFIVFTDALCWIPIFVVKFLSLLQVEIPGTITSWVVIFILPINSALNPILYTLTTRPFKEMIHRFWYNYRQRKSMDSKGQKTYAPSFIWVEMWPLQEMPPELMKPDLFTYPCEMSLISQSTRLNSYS
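HEK293T cells stably expressing RXFP1 were pretreated with the PDE4 inhibitor Ro 20174, exposed to compounds for 30 min at 37C, lysed, and cAMP was read by TR-FRET. Data normalized to buffer (basal) and 29 nM porcine relaxin (100%).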
Integrin act MD = activators of alpha7 integrin expression for muscular dystrophy | 350,000 compounds, 0.064% hits | Potency, µM (doses to about 38.3 µM), without a hit: at the top dose activation, most hits filed as activators | AID 624291 | alpha7betagal myoblasts, beta-gal FDG fluorescence, 48 h;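 also: potency is read from the fitted curve at half-maximal effect; 100% = response of the positive control SU9516; nearly all actives have a fitted effect of over 60% in size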
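alpha7betagal+/- myoblasts (passage 13, 250/well) treated 48 h at 37C with compounds at 1:260 dilution of DMSO stock. Lysed, then beta-galactosidase activity read as FDG fluorescence (ex 480/em 540) after 30 min, with pre-read for autofluorescence.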
RXFP1 antagonist = blocks the human relaxin receptor RXFP1; activity change, negative = inhibition, % at 57.5 µM; HEK293-RXFP1, relaxin-stimulated cAMP HTRF, 30 min; stronger effect = lower value; 350,000 compounds, 0.59% hits;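 active = activity change of -60% or lower, but not beyond a set lower limit; inconclusive = change between -60% and -40%, or beyond the set limit; inactive = change above -40%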; also: % is scaled to controls: 0 for no effect and ±100 for the full control effect
gsp antag = antagonizes gsp, the McCune-Albright syndrome mutation | Potency, µM (highest dose often 76.9 µM), for inactives: at the top dose activity change, negative = inhibition, hits mostly inhibitors | gsp-mutant cells, cAMP HTRF, 30 min | AID 624288 | 340,000 compounds, 0.4% hits; calls by dose curve; cell line not stated here;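 also: intracellular cAMP measured with PDE inhibitor Ro 20-1724 present during compound exposure; potency is read from the fitted curve at half-maximal effect; % is scaled to controls: 0 for no effect and ±100 for the full control effect; nearly all actives have a fitted effect of over 65% in size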
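HTRF cAMP measurement after 30 min RT detection following 30 min, 37C compound treatment alongside […] (added as 300 uM solution) in G418-selected cells seeded at 2000/well and grown 16–24 h.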
ASM inhibitor = human S-ASM enzyme inhibition; P17405; placental ASM, HMU-PC fluorogenic substrate, 60 min; Potency, µM (titrated, usually from 57.5 µM), for inactives: top-dose activity change, negative = inhibition, usual class: inhibitors; 340,000 compounds, 0.006% hits; also: potency is read from the fitted curve at half-maximal effect
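HMU-PC0 cleavage (9 uM final) by human placental ASM, 60 min at 37 °C following 10 min compound exposure at RT; stopped at pH 10, fluorescence Ex 386/Em 447 nm.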
Numbers without * were called inactive; i = inactive; u = inconclusive; x = not tested or not shown; ! = not active in a repeat; [ ] = another dose, or the depositor's remark. Unless noted, calls follow the shape of the dose curve; as a rule, active = well fitted curve in the direction sought with a large enough effect; inconclusive = small, poorly fitted or top-dose-only effect, or another doubt; inactive = no such curve, though single readings can be large; an effect the other way counts as inactive or inconclusive.

SMILES | gsp agonist | RXFP1 agonist | Integrin act MD | RXFP1 antagonist | gsp antag | ASM inhibitor
COCCN(CCOc1cc(C)cc(C)c1)Cc1ccc(Cl)cc1 | -2% | 2% | 0% | -22 | 1% | -2%
CCOc1ccc(C(C(=O)NCC2CCCO2)N(C(=O)c2snc(C(N)=O)c2N)c2cccc(F)c2)cc1 (centres undefined) | -19% | 0% | -30% | -91* | u | i
CCOc1cc([N+](=O)[O-])c2nc(N)sc2c1 | u | 4% | 4% | 3 | 1% | -5%
CCOC(=O)COc1cc(N2C(=O)CSCC2=O)c(Cl)cc1Cl | -32% | -3% | 14% | -23 | -7% | -4%
O=C1c2ccccc2C(=O)c2c(/C=C/N3CCCCC3)ccnc21 | 8.9µM* | x | -45% | 9 | -5% | -1%
O=C(CN1C(=O)C2(SCC(=O)N2c2ccc(F)cc2)c2ccccc21)NC1CCCCC1 (centres undefined) | x | 1% | x | x | x | x
CCN1CCN(CCC2Oc3cc([N+](=O)[O-])ccc3NC2=O)CC1 (centres undefined) | -2%[15.4 µM] | 1% | 2% | -21 | -2% | -3%
COc1ccc(-c2cc(=O)c3cc(OC)ccc3[nH]2)cc1 | x | 0% | -8% | x | -2% | 11%
CCCCCC1Nc2cc(C(F)(F)F)c(S(N)(=O)=O)cc2S(=O)(=O)N1 (centres undefined) | x | x | x | -2 | x | x
COc1cc(/C=C2\SC(=O)N(CCN)C2=O)ccc1OS(=O)(=O)c1cc(C)ccc1C | 13%[15.4 µM] | -2% | -57% | -72* | 10% | -20%
COc1c(C)c2c(c(O)c1C/C=C(\C)CCC(=O)OCCN1CCOCC1)C(=O)OC2 | x | x | x | -5 | x | x
COc1ccc(C2C(C#N)=C(N)OC3=C2C(=O)CC(C)(C)C3)cc1OC (centres undefined) | 19% | 0% | -19% | -76* | 7% | 1%
COC(=O)[C@H](CC(C)C)NC(=O)c1cc2c(cn1)[nH]c1ccccc12 | u | 0% | -9% | -7 | 7.9µM* | -3%
Cc1cccc2sc(N(CCCN(C)C)C(=O)CCc3ccccc3)nc12 | -16% | -1% | -68% | -85* | 12% | -2%
CN=c1scc(-c2ccc(OC)cc2)n1/N=C(\C)c1cccnc1 | -5%[15.4 µM] | 1% | 5µM* | u | u | -3%
CCCc1cc(C(=O)N2CCCC(Cc3cccc(Cl)c3)(C(=O)OCC)C2)n(C)n1 (centres undefined) | -17% | -7% | -50% | -64* | -12% | -5%
COc1ccc(OC)c(N(CCN2C(=O)c3ccccc3C2=O)C(=O)C2CCC(=O)C2C)c1 (centres undefined) | -37% | x | 0% | -2 | x | x
NC(=O)NS(=O)(=O)c1ccc(Cl)cc1 | x | x | x | 10 | x | x
O=C(NCC(c1ccc2c(c1)OCO2)N1CCOCC1)c1ccc(F)cc1 (centres undefined) | x | -1% | x | -15 | x | x
N#C/C(=N\Nc1cccc(C(F)(F)F)c1)C(=O)c1csc(-c2cccnc2)n1 | -11% | 6% | 4% | x | 25µM* | -28%
COc1cccc2sc(N3CCN(C(=O)CCS(=O)(=O)c4ccc(F)cc4)CC3)nc12 | x | 3% | x | -16 | x | x
COc1cccc(Cl)c1NC(=O)N1CCc2c([nH]c3ccccc23)C1C(F)(F)F (centres undefined) | u | -2% | -24% | -75* | -15% | -19%
Cc1ccc(N=C2NC(=O)/C(=C/C=C/c3ccco3)S2)cc1 | 30% | 2% | -32% | -67* | -11% | u
CN(c1nnc(NC(=O)Nc2ccc(Br)cc2)s1)C1CCCCC1 | x | -3% | x | -10 | x | x
CN(C(=O)c1cc2c(s1)-c1ccc(Cl)cc1SC2)c1cccc(C(F)(F)F)c1 | x | 5% | x | -18 | x | x
SMILES | gsp agonist | RXFP1 agonist | Integrin act MD | RXFP1 antagonist | gsp antag | ASM inhibitor
O=C(Nc1ccccc1)N1CCc2c([nH]c3ccccc23)C1C(F)(F)F (centres undefined) | -1% | 0% | 23% | 1 | -9% | -18%
COc1ccc(NC(=O)N2CCC(c3ccccc3)C2)c(OC)c1 (centres undefined) | -2% | 0% | 0% | x | 50µM* | 2%
CSc1ccccc1NC(=O)C(=O)c1c[nH]c2ccccc12 | 0%[15.4 µM] | 1% | 0% | -60* | -28% | -6%
O=C(NCC1CCCO1)c1ccc(Cn2c(=S)[nH]c3ccccc3c2=O)cc1 (centres undefined) | -1%[15.4 µM] | 4% | 24% | u | -2% | -2%
COc1cc(C2C(C#N)=C(N)Oc3c2ccc2ccccc32)ccc1OCC(=O)Nc1cccc(C)c1 (centres undefined) | 25%[15.4 µM] | -2% | -26% | -78* | 2% | -4%
N=c1c(C(=O)NCc2ccc3c(c2)OCO3)cc2c(=O)n3ccccc3nc2n1CC1CCCO1 (centres undefined) | 28µM* | 19% | u | -18 | -2% | 121%
COc1ccc(-c2[nH]c(-c3cccc(OC)c3)nc2SCC(=O)Nc2ccc3c(c2)OCO3)cc1 | x | 5% | x | -2 | x | x
Cc1csc(=O)n1CCC(=O)OCC(=O)c1c(N)n(CC(C)C)c(=O)n(C)c1=O | 16% | 3% | -19% | -10 | -12% | 1%
CCOC(=O)/C(C#N)=C/c1cc2ccccc2nc1N1CCCCC1 | 11µM* | 14µM* | -29% | -2 | 3% | -6%
Cc1ccc(-n2c(O)c(/C=N/Nc3ccc(S(=O)(=O)N4CCOCC4)cc3[N+](=O)[O-])c3ccccc3c2=O)c(C)c1 | -27%[15.4 µM] | 0% | 2% | -94* | 40µM* | -3%
O=C1CN(c2nc(-c3cccnc3)nc3sc4c(c23)CCCC4)CCN1 | 25µM* | 25% | -9% | 11 | -12% | 42%
Cc1cccc(OCC(O)Cn2c(=N)n(CCN3CCCCC3)c3ccccc32)c1 (centres undefined) | -5% | 2% | -68% | -63*! | 18% | -2%
COc1ccccc1C(=O)Nc1cccc(C(=O)OCc2cc(=O)n3cc(C)sc3n2)c1 | x | 7% | x | 1 | x | x
NS(=O)(=O)c1ccc(CCNC(=O)C2CCN(c3ncnc4c3nc3n4CCCCC3)CC2)cc1 | u | 16µM* | 0% | 15 | 1% | 5%
COC(=O)c1cccc(NC(=O)Nc2ccc(Cl)cc2)c1 | 3%[15.4 µM] | -1% | 0% | -13 | 2% | -1%
Cn1cnnc1SCCNS(=O)(=O)c1cccc([N+](=O)[O-])c1 | 0% | 2% | 0% | 2 | 15% | -1%
COC(=O)c1sc(NC(=O)C2CCCCC2C(=O)O)c(C(=O)OC)c1C (centres undefined) | 14µM* | u | -2% | 16 | 9% | -3%
CC(=O)c1ccc(O)c(C(N)=O)c1 | x | x | x | -18 | x | x
